Laboratory results reported in article PMC7819943, “Rice protein-binding microarrays: a tool to detect cis-acting elements near promoter regions in rice”.
Whole data set: some 39,000 sequences, median “fluorescence intensity (a.u.)” near 4,300, cut for the highest 2% near 39,000. The sample holds the highest values, similar sequences and a random draw of the others, so the mix is not that of the screen.

What follows are sequences tested against T1, OsSMF1 (Oryza sativa, UniProt Q6ZLB0 1-436) (assay: protein-binding microarray (RPBM); PBS, 2% BSA, 51.3 ng/ul salmon testes DNA, 50 uM zinc acetate, 200 nM TF, 25 C, 1 h; high values mean tight binding). Settings: protein: recombinant; tags: N-terminal polyhistidine and DsRed monomer fusion (pET32a); chain copies: 2; label: CyDye5-dUTP incorporated in the synthesized complementary strand; 3' TTTTT single-stranded linker to array surface; dsDNA, one strand shown.
T1 sequence: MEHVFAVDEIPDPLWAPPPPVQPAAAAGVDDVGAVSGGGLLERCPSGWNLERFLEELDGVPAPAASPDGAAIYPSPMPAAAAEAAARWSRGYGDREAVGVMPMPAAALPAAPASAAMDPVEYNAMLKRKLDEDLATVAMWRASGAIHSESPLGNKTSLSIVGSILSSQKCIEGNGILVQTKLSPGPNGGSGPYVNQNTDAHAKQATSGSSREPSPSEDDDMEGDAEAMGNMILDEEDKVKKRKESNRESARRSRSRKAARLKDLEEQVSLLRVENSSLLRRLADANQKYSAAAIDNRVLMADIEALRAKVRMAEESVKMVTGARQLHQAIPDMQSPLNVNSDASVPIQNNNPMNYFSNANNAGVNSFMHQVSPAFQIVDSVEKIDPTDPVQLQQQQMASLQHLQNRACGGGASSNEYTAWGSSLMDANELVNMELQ
In short: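 Binding signal is reported as fluorescence intensity per feature (arbitrary units) from an Axon 4000B scanner. Incubation used 200 nM of each Ni–NTA-purified, N-terminally polyhistidine- and DsRed-fused transcription factor from E. coli BL21-CodonPlus on a double-stranded custom Agilent array for 1 h at 25 °C, with 50 µM zinc acetate in the buffer, followed by washing.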

Sequence | binding signal
TGGGTGAGAGTTTGAACCCGAACATATGACACATCTATGTCGGAGTCACCTAGTGCAG | 3270 fluorescence intensity (a.u.)
TTTCCAATCACGTATTCCGGACAAAGGCCTAAACCTGCTCCGGAGTCACCTAGTGCAG | 35800 fluorescence intensity (a.u.)
CGGCGAGGCGAACTCAACGGGTACGCAAAGCGAAGAGGAGCGGAGTCACCTAGTGCAG | 45600 fluorescence intensity (a.u.)
ACCACACCTTGTCAAAACTTCAGTAACAGCAGAAGTTACACGGAGTCACCTAGTGCAG | 3140 fluorescence intensity (a.u.)
GAATCAGTAAATAAAGCGCTAGGTTTAATGATGTCATGGACGGAGTCACCTAGTGCAG | 6840 fluorescence intensity (a.u.)
TCACATCCGAGCTGAGCTCCTGACACAGTGACACTACTGGCGGAGTCACCTAGTGCAG | 4310 fluorescence intensity (a.u.)
CATGGTATTGTTTGATGCCAACTGAATTGATACAATGTGACGGAGTCACCTAGTGCAG | 20500 fluorescence intensity (a.u.)
CTCTCCTCTCCTCTTGGTGATGACTGATCGATGACCACCACGGAGTCACCTAGTGCAG | 4680 fluorescence intensity (a.u.)
TTTTAGGTAGAATGGTCCTGTTGGATCATCATATCAATGACGGAGTCACCTAGTGCAG | 43400 fluorescence intensity (a.u.)
GTGGAAAAGCCAAAGGCAAAGGCAAACCACGCGTCTCTCTCGGAGTCACCTAGTGCAG | 17400 fluorescence intensity (a.u.)
CGTTGCGCACGTACAGCTCACGCTCAAGTCGTACACATTACGGAGTCACCTAGTGCAG | 3840 fluorescence intensity (a.u.)
GAGAGCTCCCTTTTCGTACCACCTCGCCGCGTCGGCTGCTCGGAGTCACCTAGTGCAG | 4870 fluorescence intensity (a.u.)
CAATCCAACCGTCGTCGCGCCGCACACCGGCCACCCACCCCGGAGTCACCTAGTGCAG | 20700 fluorescence intensity (a.u.)
GAGGGCGGTTTTGCTGATGTGGCGTTGACGTGGCGATGTTCGGAGTCACCTAGTGCAG | 27700 fluorescence intensity (a.u.)
CATTCTTAATGTAAAATATGAATGTAAATGAAATGTATGCCGGAGTCACCTAGTGCAG | 3840 fluorescence intensity (a.u.)
GAAGTGGTTCTGCACTGTGATTTGAAGCCTAGCAACGTGCCGGAGTCACCTAGTGCAG | 35800 fluorescence intensity (a.u.)
CCCGCCGCGCCGCGTCCCGGCCACCGCGCCGCCCGCCGCGCGGAGTCACCTAGTGCAG | 4250 fluorescence intensity (a.u.)
TTTCTTTTCAGACGATGACGTCACACCGTTCTTCATGTATCGGAGTCACCTAGTGCAG | 12300 fluorescence intensity (a.u.)
CCGGATGACATGATGACACCGCTACCCATTAAGTTTCGTCCGGAGTCACCTAGTGCAG | 4050 fluorescence intensity (a.u.)
AGCTCAGCTGTCACGGTGTCACCTGTCAGCGCCCACAACTCGGAGTCACCTAGTGCAG | 6140 fluorescence intensity (a.u.)

Sequence | binding signal
ACAATTACTGTATTGTGCATATAAGCTGCATATCTATCACCGGAGTCACCTAGTGCAG | 39900 fluorescence intensity (a.u.)
CTCGAGCCCGCGGATGGCGCCCCATGGCGTGGCGGCGGAGCGGAGTCACCTAGTGCAG | 3820 fluorescence intensity (a.u.)
GTCCAATTTAATGCTGACGTTGCTGATGGAATGCCGTGGACGGAGTCACCTAGTGCAG | 10500 fluorescence intensity (a.u.)
TGACATGTGGGGCCCACGCTGACTCAGCCGCCACGTCAGACGGAGTCACCTAGTGCAG | 19600 fluorescence intensity (a.u.)
TACTTCTACCTACCTTACCAAGTCCTGACAGTTACAACGTCGGAGTCACCTAGTGCAG | 55400 fluorescence intensity (a.u.)
CTCCTTGTCCACGTGGCGGCCTCCGATTCGCTGCCACCTCCGGAGTCACCTAGTGCAG | 23900 fluorescence intensity (a.u.)
CCTTCCAACATGTTTATTATGCATGAGATGTGTGCAACGACGGAGTCACCTAGTGCAG | 3360 fluorescence intensity (a.u.)
ATCCTGTCACGGTCAGCCACGTCGCGGAGGGCAGTGCGACCGGAGTCACCTAGTGCAG | 4580 fluorescence intensity (a.u.)
TGACTCAGTATCGATCTGACGTGGCGCTTACGTGGCAATTCGGAGTCACCTAGTGCAG | 48000 fluorescence intensity (a.u.)
CGTTGGCGTCCACCACGGCCACCGCCACGCCGCTCGTGTTCGGAGTCACCTAGTGCAG | 4420 fluorescence intensity (a.u.)
GAGCCGAGACTGAGAGAGAGATCGGCGCCGGCTGTGAACGCGGAGTCACCTAGTGCAG | 48100 fluorescence intensity (a.u.)
GATCAAATTGCCACGTAAGCGCCACGTCAATGCCATGTCACGGAGTCACCTAGTGCAG | 48000 fluorescence intensity (a.u.)
GATCAAGGAGGCCGTGGCGGACAGGGAGTGCGGGGTGGATCGGAGTCACCTAGTGCAG | 3360 fluorescence intensity (a.u.)
CTCCTAGCAGCAACAGGGCCACGTTTGCTCTGCGAACAGGCGGAGTCACCTAGTGCAG | 4590 fluorescence intensity (a.u.)
AGAAGAGGGAGACAGAGGATAGAGAGAAGAGGGCACTTCACGGAGTCACCTAGTGCAG | 11900 fluorescence intensity (a.u.)
GATATAATTGCCACGTAAGCGCCACGTCAATGCCACGTGCCGGAGTCACCTAGTGCAG | 52100 fluorescence intensity (a.u.)
GAGAGAGAGAGAGGGATTTCCCCTTGGCTCCGCGTCGATACGGAGTCACCTAGTGCAG | 3520 fluorescence intensity (a.u.)
TTCAACGGCGCGTGCCGACGTGGCCGCTGCGGCGTGCGTGCGGAGTCACCTAGTGCAG | 10300 fluorescence intensity (a.u.)
CAAGTCCAAGAGCACCATAAGCTAGTGACACATAGAGCCCCGGAGTCACCTAGTGCAG | 4140 fluorescence intensity (a.u.)
GCCGCGCCGCGCCGTGGCGTGGCGTGGCGTGGCGCGGCCACGGAGTCACCTAGTGCAG | 6530 fluorescence intensity (a.u.)

Sequence | binding signal
TGTTGCTCGGCCAAACGTACACACAGTTCGTTATATATCGCGGAGTCACCTAGTGCAG | 12100 fluorescence intensity (a.u.)
ACCACCCGAGACGCGACGTGGCGGCGGGCATGCAGCACCCCGGAGTCACCTAGTGCAG | 5050 fluorescence intensity (a.u.)
GCGCATTGGCGAGGACTGCGACTATCTGGGAAGCGTGAAGCGGAGTCACCTAGTGCAG | 51500 fluorescence intensity (a.u.)
AGTCTCTAACTAAACACCATATATCTCTATTAATTACTACCGGAGTCACCTAGTGCAG | 16000 fluorescence intensity (a.u.)
ATGATGAGTAGGAGTTTGTGCAGGTGGACGGCGGTGGTGGCGGAGTCACCTAGTGCAG | 3180 fluorescence intensity (a.u.)
CCGTTACATTGTTCCAATTTTAATTAAACTTCCAATTTTACGGAGTCACCTAGTGCAG | 30600 fluorescence intensity (a.u.)
CTTCTTCTTGTGATGCTTATATATGACTATGTATGTAGTGCGGAGTCACCTAGTGCAG | 3940 fluorescence intensity (a.u.)
CCCGGGCCTCGCCGCGCCGCGCCACGCCACGCCTCCGCCCCGGAGTCACCTAGTGCAG | 7580 fluorescence intensity (a.u.)
TCCAAAATATTAGCATGGCACAGATTGGCACTACCCTTGTCGGAGTCACCTAGTGCAG | 3280 fluorescence intensity (a.u.)
TAGTTGTGACACGTAGAAGTTGAATTTTAACTTTTATGTTCGGAGTCACCTAGTGCAG | 4370 fluorescence intensity (a.u.)
GTGATCTTTCCACATACAGAGAGAGAGAGAGCTTGGGATTCGGAGTCACCTAGTGCAG | 40900 fluorescence intensity (a.u.)
CTCGACATTGCTGGCAATGCCTGGGAGATTGCTTGCCATGCGGAGTCACCTAGTGCAG | 3180 fluorescence intensity (a.u.)
CATCCGTCGCTTCGCTTTCGTTCGAACGCGTTGGACCCAGCGGAGTCACCTAGTGCAG | 3160 fluorescence intensity (a.u.)
GGCCATGTTGAATGACGCGTTGCTCTCCCTACTCTACGGACGGAGTCACCTAGTGCAG | 49100 fluorescence intensity (a.u.)
AAATCAGGAGCCTCTGCCATTGGTTTGTGAAGCTACATCGCGGAGTCACCTAGTGCAG | 65500 fluorescence intensity (a.u.)
TCAGAATGCGTGTGATGTAAAAGTTCGAGAAGACTTTGTTCGGAGTCACCTAGTGCAG | 3210 fluorescence intensity (a.u.)
GGCGCCAGCCCCGGTGCCGGGGAGTGTGGCGGAGCGGGAGCGGAGTCACCTAGTGCAG | 3910 fluorescence intensity (a.u.)
ATCATGTACATCTCATAGTCAACAATATTCATCACAATCTCGGAGTCACCTAGTGCAG | 3640 fluorescence intensity (a.u.)
